PMC4336329 (PLoS ONE, 2015)
About 14,000 (4.5%) of roughly 310,000 compounds showed an effect of 50% or more. Effects have a minus sign here. The list comes from a sample in which strong results are over-represented; it also holds similar structures and randomly drawn compounds.

The compounds below were run against human ether-à-go-go-related gene (hERG) potassium channel (human, UniProt Q12809) (assay: primary screen, population patch clamp on CHO cells stably expressing hERG; higher = less effect of the substance).
Sequence of human ether-à-go-go-related gene (hERG) potassium channel (Q12809 whole entry, looked up): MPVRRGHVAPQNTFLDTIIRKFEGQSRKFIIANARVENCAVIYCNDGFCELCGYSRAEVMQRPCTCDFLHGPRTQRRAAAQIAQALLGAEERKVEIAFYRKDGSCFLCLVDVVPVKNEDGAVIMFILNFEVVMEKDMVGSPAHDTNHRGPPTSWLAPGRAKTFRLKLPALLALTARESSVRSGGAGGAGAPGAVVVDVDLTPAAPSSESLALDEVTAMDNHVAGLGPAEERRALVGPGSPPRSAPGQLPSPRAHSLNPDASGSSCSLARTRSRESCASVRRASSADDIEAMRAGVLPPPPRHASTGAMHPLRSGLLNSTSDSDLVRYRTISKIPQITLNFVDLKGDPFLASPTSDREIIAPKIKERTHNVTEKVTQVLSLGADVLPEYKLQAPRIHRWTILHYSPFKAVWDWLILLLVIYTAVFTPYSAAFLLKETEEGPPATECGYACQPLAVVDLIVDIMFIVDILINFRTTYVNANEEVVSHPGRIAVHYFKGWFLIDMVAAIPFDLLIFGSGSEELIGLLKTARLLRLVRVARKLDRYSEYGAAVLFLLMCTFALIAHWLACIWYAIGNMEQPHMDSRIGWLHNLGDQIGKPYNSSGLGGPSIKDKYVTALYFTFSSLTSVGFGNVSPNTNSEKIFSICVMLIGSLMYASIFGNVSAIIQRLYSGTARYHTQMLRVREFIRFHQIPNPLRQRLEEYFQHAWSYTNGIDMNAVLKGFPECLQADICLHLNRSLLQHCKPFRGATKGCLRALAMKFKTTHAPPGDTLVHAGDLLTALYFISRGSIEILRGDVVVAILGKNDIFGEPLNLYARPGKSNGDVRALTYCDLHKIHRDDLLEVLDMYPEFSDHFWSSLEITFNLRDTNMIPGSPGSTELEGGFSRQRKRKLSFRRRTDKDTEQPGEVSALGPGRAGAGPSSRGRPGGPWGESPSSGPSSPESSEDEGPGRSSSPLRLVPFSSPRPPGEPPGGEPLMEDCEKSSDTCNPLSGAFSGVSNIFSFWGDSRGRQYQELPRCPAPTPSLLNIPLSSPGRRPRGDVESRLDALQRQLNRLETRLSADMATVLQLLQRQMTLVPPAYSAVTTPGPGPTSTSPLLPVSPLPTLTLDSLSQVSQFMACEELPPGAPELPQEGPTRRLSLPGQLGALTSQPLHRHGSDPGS
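Also: peak tail current of the secondary pulse compared with the same well before compound.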

In order of falling “hERG current change (%, negative = inhibition) at 10uM” value:
1. N/C(=N\c1nc2ccccc2o1)NC(=O)c1ccc(Cl)cc1  35.6%
2. O=C(O)CNC(=O)c1nc(-c2ccccc2)n(-c2ccccc2)n1  22.9%
3. O=C(NCc1cccnc1)C(=O)NCC1CCCO1 (stereo not shown)  21.5%
4. O=C(Nc1ccc(N2CCCC2)cc1)c1cc2ccccc2o1  20.4%
5. Cc1csc(NC(=O)c2ccccc2)n1  16.8%
6. O=C(NCCN1CCOCC1)c1ccc(Cl)c([N+](=O)[O-])c1  16.5%
7. O=C(Nc1ccc(N2CCOCC2)cc1)c1ccc(-c2ccccc2[N+](=O)[O-])o1  15.9%
8. CCC(Sc1nc(N)c(NC(=O)c2ccc(Br)o2)c(=O)[nH]1)C(=O)O (stereo not shown)  15.4%
9. COc1ccccc1NC(=O)c1oc2ccc(C)cc2c1C  14.1%
10. Cc1cc(Cl)ccc1OCCCC(=O)NN  13.8%
11. CSc1nc2sc3c(c2c(=O)[nH]1)CC(C)(C)OC3  13.8%
12. O=C(Nc1ccc(F)c(Cl)c1)NC1CC1  13.7%
13. CC(=O)c1cccc(N(CC(=O)Nc2cc(C)cc(C)c2)S(C)(=O)=O)c1  13.3%
14. Cc1ccc(OCC(=O)OC(C)CN2CCCCC2)cc1.Cl (stereo not shown)  12.2%
15. O=C(CCCOc1ccc(Cl)cc1Cl)N1CCc2ccccc2C1  12%
16. O=C(NC(=S)Nc1ccc(CN2CCOCC2)cc1)c1cc2ccccc2o1  11.7%
17. CN1CCN(c2ccc(NC(=O)c3ccc(-c4ccc(Cl)cc4)o3)cc2)CC1  11.5%
18. Cc1cc(C)nc(N2CCCC(C(=O)Nc3ccc4nc(C)c(C)nc4c3)C2)n1 (stereo not shown)  9.96%
19. CCOC(=O)C1=C(c2ccc(O)cc2)NC(=O)NC1C (stereo not shown)  9.47%
20. Cc1ccc2c(c1)N(C(C)C(=O)NCCc1ccccc1)C(=O)CO2 (stereo not shown)  7.21%
21. O=C(NC(=S)Nc1ccc(CN2CCOCC2)cc1)c1ccc(-c2cccc(Cl)c2)o1  7.11%
22. O=C(CCc1nc(-c2ccccc2Cl)no1)NCCc1ccccc1  7.08%
23. COc1ccc(-c2ccc(CNCCCN3CCOCC3)o2)cc1Cl.Cl  6.83%
24. O=C(Nc1nccs1)c1nc(-c2ccccc2)n(-c2ccccc2)n1  6.62%
25. CSc1ccccc1NC(=O)COc1ccccc1C  6.39%
26. COc1cc(C)c(S(=O)(=O)Nc2ccccc2F)cc1C  6.11%
27. O=c1[nH][nH]c(-c2ccccc2)c1C=Nc1cccc(Cl)c1  5.35%
28. O=C(Nc1ccc(-c2nnc3n2CCCCC3)cc1)c1ccco1  5.26%
29. O=C(O)c1nc(-c2ccccc2)n(-c2ccccc2)n1  4.87%
30. O=C(Nc1ccc(N2CCOCC2)cc1)c1cc2ccccc2o1  4.38%
31. C/C(CC1CC(COCCC(C)C)OC1=O)=N\NC(N)=S (stereo not shown)  4.37%
32. COC(=O)C1=C(N)Oc2cc(C)n(CC3CCCO3)c(=O)c2C1c1ccc(Cl)c(Cl)c1 (stereo not shown)  3.95%
33. COc1ccc(CCNC(=O)c2ccccc2C(=O)NCCc2ccc(OC)c(OC)c2)cc1OC  3.48%
34. CCC12CN(C(=O)c3ccc(OC)cc3)CC(CC)(CN(C(=O)c3ccc(OC)cc3)C1)C2=O  3.45%
35. CCc1ccccc1N1CN(Cc2cccnc2)CNC1=S  3.35%
36. CCOC(=O)C1(CC2CCCCO2)CCN(C(=O)Nc2ccc(SC)cc2)CC1 (stereo not shown)  2.65%
37. Cc1cc2cc3c(cc2nc1SCC(=O)N1CCOCC1)OCO3  2.58%
38. COc1cccc(/C=N/NC(=O)CN(C2=NS(=O)(=O)c3ccccc32)c2ccccc2)c1  0.919%
39. CC1(C)CC(=O)C(C(c2ccc(Br)cc2)C2C(=O)CC(C)(C)CC2=O)C(=O)C1  0.769%
40. O=C(Nc1ccc(N2CCCC2)cc1)c1ccc2ccccc2c1  0.743%
41. CN1CCN(c2ccc(NC(=O)c3ccc(-c4ccc(Br)cc4)o3)cc2)CC1  0.645%
42. CN1CCN(CC#CCOc2ccc(Cl)cc2)CC1.O=C(O)C(=O)O  -0.0359%
43. c1coc(CNCCCN2CCOCC2)c1  -0.128%
44. Cc1ccc(C2=NS(=O)(=O)N(C)C(C(=O)NCc3ccccc3)=C2)cc1  -0.52%
45. Cc1cc(Cl)ccc1OCC(=O)N1CCCCC1  -0.846%
46. CCC(C(=O)OCc1csc(CC(=O)Nc2ccccc2C)n1)c1ccccc1 (stereo not shown)  -6.51%
47. CC(=O)N1CCN(c2ccc(NC(=O)c3ccc4ccccc4c3)cc2)CC1  -7.05%
48. Cc1nnc(SCC(=O)NCc2ccccc2)[nH]c1=O  -7.09%
49. CCOc1ccc(S(=O)(=O)NCCC(=O)N2CCN(c3ncccn3)CC2)cc1  -8.57%
50. CS(=O)(=O)N1CCN(c2ccc(NC(=O)c3ccc(-c4ccc(Cl)cc4)o3)cc2)CC1  -10.6%
51. CC1(C)CC2CC(C)(CN2S(=O)(=O)c2ccc(F)cc2F)C1 (stereo not shown)  -11.8%
52. Cn1c(=O)c2c(ncn2CC(COCc2ccccc2)OCc2ccccc2)n(C)c1=O (stereo not shown)  -12.1%
53. COc1ccc(CCNC(=O)c2c(O)c3ccccc3n(C)c2=O)cc1  -12.1%
54. Cc1cc(Cl)ccc1OCC(=O)N1CCN(C)CC1  -12.5%
55. CN(Cc1ccc(F)cc1)C(=O)c1cccc(NS(=O)(=O)c2ccccc2)c1  -13.4%
56. Cc1c(C(=O)Nc2ccc(-c3nnc4n3CCCCC4)cc2)oc2c1ccc1ccccc12  -13.8%
57. Cc1cc(Cl)ccc1OCCCC(=O)N1CCCCC1  -14.2%
58. COc1ccc(Cn2c(O)c(C=NCCN3CCOCC3)c(=O)[nH]c2=O)cc1  -14.4%
59. CCC1Oc2ccc(C)cc2N(CC(=O)NCCC2=CCCCC2)C1=O (stereo not shown)  -16%
60. COc1cccc(C(=O)Nc2ncc3c(n2)CC(c2ccc(OC)cc2OC)CC3=O)c1 (stereo not shown)  -17.3%
61. Cc1cccn2c(=O)c3cc(C(=O)NCCN4CCOCC4)c(=N)n(Cc4cccnc4)c3nc12  -18.4%
62. CN(C)CCC(O)(c1ccccc1)c1ccccc1.Cl  -20.2%
63. Cc1cc(Cl)ccc1OCC(=O)NC1CCCC1  -22.2%
64. CCC(Sc1nc2ccccc2c(=O)n1CC1CCCO1)C(=O)NCc1cccnc1 (stereo not shown)  -23.5%
65. CC(=O)N1CCN(c2ccc(NC(=O)c3cc4ccccc4o3)cc2)CC1  -24.5%
66. Cc1cc(Cl)ccc1OCCCC(=O)N1CCOCC1  -25%
67. COc1cc(C(=O)Nc2cc(C(F)(F)F)ccc2N2CCOCC2)ccc1O  -26.6%
68. COc1ccc(/C=C2/C(=O)OCc3cc(OC)c(OC)cc32)c(OC)c1  -27.8%
69. Cc1cc(Cl)ccc1OCCCC(=O)N1CCN(C)CC1  -30%
70. Cn1c(=O)c2c(ncn2CC(COCc2ccccc2Cl)OCc2ccccc2Cl)n(C)c1=O (stereo not shown)  -33.6%
71. CN(C)C(C)(C)/C=C/C(O)(c1ccccc1)c1ccccc1  -36.6%
72. C=CCNC(=O)c1cc(-c2ccncc2)nc2c(C)cc(C)cc12  -43.5%
73. O=C(c1cccc(S(=O)(=O)N2CCOCC2)c1)N1CCN(C/C=C/c2ccccc2)CC1  -46.3%
74. O=C(Nc1ccc(CN2CCOCC2)cc1)c1ccc(-c2cccc([N+](=O)[O-])c2)o1  -48.3%
75. O=C(Nc1ccc(CN2CCOCC2)cc1)c1cc2ccccc2o1  -50.2%
76. Cn1c(=O)c2c(ncn2CC(COCc2ccc(Cl)cc2)OCc2ccc(Cl)cc2)n(C)c1=O (stereo not shown)  -51.1%
77. Cc1cc(Cl)ccc1OCCCC(=O)NC1CCN(C)CC1  -51.2%
78. O=C(Nc1ccc(CN2CCOCC2)cc1)c1ccc(-c2cccc(Cl)c2)o1  -52.8%
79. CCCC(C)NC(=O)c1nc(-c2ccccc2)n(-c2ccccc2)n1 (stereo not shown)  -55.7%
80. Cl.Clc1cccc(-c2ccc(CNCCCN3CCOCC3)o2)c1  -58.3%
81. Cc1cc(Cl)ccc1OCC(=O)N1CCCN(C(=O)COc2ccc(Cl)cc2C)CC1  -58.5%
82. CN(C)C/C=C/C(O)(c1ccccc1)c1ccccc1  -61.5%
83. CN1CCN(C(=O)CCCOc2ccc(Cl)cc2Cl)CC1  -61.6%
84. CN1CCN(c2ccc(NC(=O)c3ccc4ccccc4c3)cc2)CC1  -66.1%
85. CN1CCN(c2ccc(NC(=O)c3ccc(-c4ccccc4F)o3)cc2)CC1  -70%
86. O=C(Nc1ccc(-c2nnc3n2CCCCC3)cc1)c1cc2ccccc2o1  -71.8%
87. CN1CCN(c2ccc(NC(=O)c3cc4ccccc4o3)cc2)CC1  -72.3%
88. Cc1cc(Cl)ccc1OCCCC(=O)N1CCN(C(=O)c2ccco2)CC1  -74.5%
89. Cc1cccn2c(=O)c3cc(C(=O)NCc4cccnc4)c(=N)n(CC4CCCO4)c3nc12 (stereo not shown)  -75.6%
90. Cc1cccn2c(=O)c3cc(C(=O)NCC4CCCO4)c(=N)n(Cc4ccc(F)cc4)c3nc12 (stereo not shown)  -75.7%
91. Cc1csc(NC(=O)c2nc(-c3ccccc3)n(-c3ccccc3)n2)n1  -79.2%
92. Cc1cc(N2CCN(C)CC2)ccc1NC(=O)c1ccc(-c2ccc(Cl)cc2)o1  -80%
93. Cc1ccc(Cn2c(=N)c(C(=O)NCC3CCCO3)cc3c(=O)n4cccc(C)c4nc32)cc1 (stereo not shown)  -81.5%
94. Cc1cccn2c(=O)c3cc(C(=O)NCC4CCCO4)c(=N)n(Cc4cccnc4)c3nc12 (stereo not shown)  -95.1%
